The source made the active and inactive calls. The calls were made as follows: active = hit-call score of the fitted dose curve at least 0.9, where 1 is the maximum; inactive = score below 0.9.
Tests used:
[1] = read-out: Monocyte Chemoattractant Protein-1 (MCP1), CCL2 (gene 6347); assay: BSK_CASM3C_MCP1: BioMAP Diversity Plus: CASM3C Assay for Monocyte Chemoattractant Protein-1 (MCP1) Biomarker Activity (AID 2283046); conditions: primary human coronary artery smooth muscle cells; actives raise or lower the signal;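 also: MCP-1 level quantified by ELISA 24 h after dosing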
[2] = BSK_CASM3C_Proliferation: Cell Proliferation Assessment in the BioMAP Diversity Plus: CASM3C Assay (AID 2283047); conditions: primary human coronary artery smooth muscle cells;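 also: sulforhodamine B total protein stain as relative cell number at 560 nm; sub-confluent cells exposed 48 h before staining; fitted both ways against DMSO so gain or loss of cell number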
[3] = read-out: Monokine induced gamma interferon (MIG), CXCL9 (gene 4283); assay: BSK_CASM3C_MIG: BioMAP Diversity Plus: CASM3C Assay for Monokine induced gamma interferon (MIG) Biomarker Activity (AID 2283048); conditions: primary human coronary artery smooth muscle cells; actives raise or lower the signal;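 also: MIG protein level measured by ELISA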
[4] = read-out: serum amyloid A (SAA), SAA1 (gene 6288); assay: BSK_CASM3C_SAA: BioMAP Diversity Plus: CASM3C Assay for serum amyloid A (SAA) Biomarker Activity (AID 2283049); conditions: primary human coronary artery smooth muscle cells; actives raise or lower the signal;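 also: SAA protein level quantified by ELISA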
[5] = BSK_CASM3C_SRB: Viability Assessment in the BioMAP Diversity Plus: CASM3C Assay (AID 2283050); conditions: primary human coronary artery smooth muscle cells;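 also: total protein by SRB staining as cytotoxicity measure in parallel cultures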
[6] = read-out: Thrombomodulin, THBD (gene 7056); assay: BSK_CASM3C_Thrombomodulin: BioMAP Diversity Plus: CASM3C Assay for Thrombomodulin Biomarker Activity (AID 2283051); conditions: primary human coronary artery smooth muscle cells; actives raise or lower the signal;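 also: thrombomodulin protein level measured by ELISA 24 h after dosing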
[7] = read-out: Tissue Factor, F3 (gene 2152); assay: BSK_CASM3C_TissueFactor: BioMAP Diversity Plus: CASM3C Assay for Tissue Factor Biomarker Activity (AID 2283052); conditions: primary human coronary artery smooth muscle cells; actives raise or lower the signal;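 also: cell surface tissue factor protein level read by ELISA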
[8] = read-out: Urokinase-type plasminogen activator receptor (uPAR), PLAUR (gene 5329); assay: BSK_CASM3C_uPAR: BioMAP Diversity Plus: CASM3C Assay for Urokinase-type plasminogen activator receptor (uPAR) Biomarker Activity (AID 2283054); conditions: primary human coronary artery smooth muscle cells; actives raise or lower the signal;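 also: cell-surface uPAR protein level quantified by ELISA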
[9] = read-out: Vascular cell adhesion molecule 1 (VCAM1), VCAM1 (gene 7412); assay: BSK_CASM3C_VCAM1: BioMAP Diversity Plus: CASM3C Assay for Vascular cell adhesion molecule 1 (VCAM1) Biomarker Activity (AID 2283055); conditions: primary human coronary artery smooth muscle cells; actives raise or lower the signal;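 also: VCAM-1 protein level quantified by ELISA on the cells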
[10] = read-out: Collagen III, COL3A1 (gene 1281); assay: BSK_hDFCGF_CollagenIII: BioMAP Diversity Plus: hDFCGF Assay for Collagen III Biomarker Activity (AID 2283056); conditions: primary human foreskin fibroblasts; actives raise or lower the signal
Summary of the method: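 ELISA read-out of collagen III from human skin fibroblast cultures sampled 24 h post-dosing. Values were derived by bidirectional fitting relative to the DMSO vehicle control.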

[11] = read-out: Epidermal growth factor receptor (EGFR), EGFR (gene 1956); assay: BSK_hDFCGF_EGFR: BioMAP Diversity Plus: hDFCGF Assay for Epidermal growth factor receptor (EGFR) Biomarker Activity (AID 2283057); conditions: primary human foreskin fibroblasts; actives raise or lower the signal
Summary of the method: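 Primary human foreskin fibroblasts were exposed to compound for 24 h, after which cell-surface EGFR was quantified by ELISA. Activity was fitted bidirectionally against the DMSO negative control as baseline.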

[12] = read-out: Interleukin-8 (IL8), CXCL8 (gene 3576); assay: BSK_hDFCGF_IL8: BioMAP Diversity Plus: hDFCGF Assay for Interleukin-8 (IL8) Biomarker Activity (AID 2283058); conditions: primary human foreskin fibroblasts; actives raise or lower the signal
Summary of the method: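 Cells used are human skin primary fibroblasts. Chemical is added, cultures run 24 h, then IL-8 is quantified by ELISA, and gain or loss versus DMSO control is fitted in both directions.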

[13] = BSK_hDFCGF_Proliferation: Cell Proliferation Assessment in the BioMAP Diversity Plus: hDFCGF Assay (AID 2283059); conditions: primary human foreskin fibroblasts;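 also: curves fitted for both rise and fall of signal versus DMSO baseline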
Summary of the method: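 This proliferation readout used SRB total-protein staining of human foreskin fibroblasts […], normalized to DMSO with bidirectional curve fitting.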

[14] = read-out: Macrophage colony-stimulating factor (MCSF), CSF1 (gene 1435); assay: BSK_hDFCGF_MCSF: BioMAP Diversity Plus: hDFCGF Assay for Macrophage colony-stimulating factor (MCSF) Biomarker Activity (AID 2283060); conditions: primary human foreskin fibroblasts; actives raise or lower the signal
Summary of the method: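 Primary human foreskin fibroblasts dosed with chemical; 24 h later, M-CSF quantified by ELISA; curves fitted in both directions vs DMSO negative control.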

[15] = BSK_hDFCGF_SRB: Viability Assessment in the BioMAP Diversity Plus: hDFCGF Assay (AID 2283061); conditions: primary human foreskin fibroblasts;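 also: cells exposed to compound for 24 h before the read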
Summary of the method: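 Readout is SRB absorbance at 560 nm, reflecting total protein in parallel cultures of human foreskin fibroblasts harvested 24 h after chemical dosing. Activity was fitted bidirectionally relative to DMSO.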

[16] = read-out: TIMP metallopeptidase inhibitor 1 (TIMP1), TIMP1 (gene 7076); assay: BSK_hDFCGF_TIMP1: BioMAP Diversity Plus: hDFCGF Assay for TIMP metallopeptidase inhibitor 1 (TIMP1) Biomarker Activity (AID 2283062); conditions: primary human foreskin fibroblasts; actives raise or lower the signal
Summary of the method: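 Human skin fibroblasts (primary), hDFCGF system; compound exposure 24 h; TIMP-1 by ELISA; bidirectional fit vs DMSO negative control; overt cytotoxicity by SRB in parallel wells.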

[17] = read-out: Monokine induced gamma interferon (MIG), CXCL9 (gene 4283); assay: BSK_hDFCGF_MIG: BioMAP Diversity Plus: hDFCGF Assay for Monokine induced gamma interferon (MIG) Biomarker Activity (AID 2283063); conditions: primary human foreskin fibroblasts; actives raise or lower the signal
Summary of the method: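 Chemicals were added to primary human foreskin fibroblast cultures, which were sampled 24 h later. MIG levels were then quantified by ELISA and responses fitted in both directions relative to DMSO.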

[18] = read-out: Matrix Metallopeptidase 1 (MMP1), MMP1 (gene 4312); assay: BSK_hDFCGF_MMP1: BioMAP Diversity Plus: hDFCGF Assay for Matrix Metallopeptidase 1 (MMP1) Biomarker Activity (AID 2283064); conditions: primary human foreskin fibroblasts; actives raise or lower the signal
Summary of the method: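 Primary human foreskin fibroblasts in the hDFCGF system were dosed with test chemical, and MMP1 was measured by ELISA 24 h later. Values come from bidirectional curve fitting against the DMSO baseline.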

[19] = read-out: Vascular cell adhesion molecule 1 (VCAM1), VCAM1 (gene 7412); assay: BSK_hDFCGF_VCAM1: BioMAP Diversity Plus: hDFCGF Assay for Vascular cell adhesion molecule 1 (VCAM1) Biomarker Activity (AID 2283065); conditions: primary human foreskin fibroblasts; actives raise or lower the signal;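 as to AC50: VCAM-1 protein level quantified by ELISA after 24 h chemical exposure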
Summary of the method: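 Human foreskin fibroblast primary cells, chemical exposure 24 h; VCAM-1 by ELISA; bidirectional fit, DMSO = negative control/baseline.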

[20] = read-out: Interferon-gamma inducible Protein 10 (IP10), CXCL10 (gene 3627); assay: BSK_hDFCGF_IP10: BioMAP Diversity Plus: hDFCGF Assay for Interferon-gamma inducible Protein 10 (IP10) Biomarker Activity (AID 2283053); conditions: primary human foreskin fibroblasts; actives raise or lower the signal
Summary of the method: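 Human foreskin fibroblast primary cells (hDFCGF system) were dosed with chemical and assayed at 24 h; IP-10 measured by ELISA. Activity fitted bidirectionally relative to DMSO negative control as baseline.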

Measured: AC50

CCc1cc(SCc2sc(-c3ccc(C(F)(F)F)cc3)nc2CN2CCN(c3ccc(OC)cc3)CC2)ccc1OCC(=O)O
active: [1] 37.4 µM | [2] 15.8 µM | [3] 39.1 µM | [4] 31.9 µM | [5] 30.1 µM | [6] 35.1 µM | [8] 15.3 µM | [9] 33 µM | [10] 3.97 µM | [11] 1.94 µM | [12] 5.15 µM | [13] 1.68 µM | [14] 3.28 µM | [15] 2 µM | [16] 2.53 µM | [17] 3.38 µM | [18] 1.8 µM | [19] 3.57 µM
inactive: [7]

Nc1ccc(Nc2ccccc2)cc1
active: [2] 20 µM | [6] 3.23 µM | [8] 2.33 µM | [13] 7.37 µM | [19] 5.54 µM
not listed: [14]
inactive: all other assays above

CCOCCOCCOCCO
not listed: [20]
inactive: all other assays above

CC(O)CN(CCN(CC(C)O)CC(C)O)CC(C)O (stereo unspecified)
not listed: [14]
inactive: all other assays above

Cc1[nH]cnc1C[C@H]1CCc2c(C)c3ccccc3n2C1=O
active: [2] 26.4 µM | [8] 22 µM | [10] 19.2 µM | [13] 21.9 µM
not listed: [14]
inactive: all other assays above

O=C(O)c1cccc(Oc2ccccc2)c1
not listed: [14]
inactive: all other assays above

CNS(=O)(=O)c1cc(C(=O)N2CCC(CCN3C4CCC3CC(n3c(C)nc5ccccc53)C4)(c3cccc(F)c3)CC2)c(Cl)cc1F (stereo unspecified)
active: [2] 13.5 µM | [9] 6.7 µM | [10] 20 µM | [13] 11.5 µM | [15] 24.8 µM
not listed: [14]
inactive: all other assays above

COC(=O)CC(=O)OC
not listed: [14]
inactive: all other assays above

CN(C)c1ccc(Cc2ccc(N(C)C)cc2)cc1
active: [6] 20 µM | [8] 2.98 µM | [13] 3 µM | [18] 20 µM
not listed: [14]
inactive: all other assays above

CCC(C)(C)C(=O)O[C@H]1C[C@@H](C)C=C2C=C[C@H](C)[C@H](CC[C@@H]3C[C@@H](O)CC(=O)O3)[C@H]21
inactive: [3] | [4] | [11] | [17]
active: [1] 32.3 µM | [2] 2.18 µM | [5] 18.3 µM | [6] 0.336 µM | [7] 3.97 µM | [20] 31.4 µM | [8] 29.2 µM | [9] 29.8 µM | [10] 33.3 µM | [12] 29.5 µM | [13] 13.9 µM | [15] 25.8 µM | [16] 34.2 µM | [19] 33.9 µM

CCOC(=O)CC(CC(=O)OCC)(OC(C)=O)C(=O)OCC
not listed: [20]
inactive: all other assays above

COC(=O)c1c(Cl)c(Cl)c(C(=O)OC)c(Cl)c1Cl
not listed: [14]
inactive: all other assays above

CCOC(=O)c1ccc(C2CCC(NC[C@H](O)COc3ccc(O)c(NS(C)(=O)=O)c3)CC2)cc1 (stereo partly specified)
inactive: [1] | [3] | [4] | [7] | [8]
active: [2] 26.9 µM | [5] 15.7 µM | [6] 18.7 µM | [20] 21.8 µM | [9] 18.7 µM | [10] 13.4 µM | [11] 6.27 µM | [12] 27.2 µM | [13] 1.75 µM | [15] 5.64 µM | [16] 13.4 µM | [17] 24.7 µM | [18] 15.7 µM | [19] 8.27 µM
